Shown are actives, neighbours in structure and some others; about 12% of the full set was active somewhere.
JMJD2A Tudor inh = inhibitors of human JMJD2A Tudor domain | Potency, µM (series often up to 114 µM), without a hit: at the highest dose activity change, negative = inhibition, actives largely listed as inhibitors | AlphaScreen JMJD2A-Tudor / H3K4me3 peptide binding | 4.4% of 390,000 active | O75164; further: on the % scale 0 is the no-effect control and ±100 the full control effect; nearly all actives have a fitted effect of over 50% in size
Sfp PPTase inh = blocks B. subtilis Sfp PPTase activity. Potency, µM, inactives show largest response in the series, negative = inhibition, usual class: inhibitors. 3.5% of 310,000 active. Biochemical Sfp PPTase activity, qHTS. Q9F4F7;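 further: the enzyme is Sfp with the accession as filed and its product quenches rhodamine fluorescence; 0% = enzyme reaction without inhibitor and -100% = no enzyme wells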
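Reaction rates are the 30-min fluorescence difference (ex 525, em 598 nm) in wells containing 15 nM Sfp, 5 uM rhodamine-CoA and 12.5 uM BHQ-2-YbbR at pH 7.6 with 10 mM MgCl2.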
G9a inh = G9a (human) methyltransferase inhibition; Q96KQ7; G9a H3K9 monomethylation, AlphaScreen, 2 h; Potency, µM (top dose mostly 102 µM), without a hit: at the top dose activity, negative = inhibition, actives largely listed as inhibitors; 8.8% of 350,000 active; further: on the % scale 0 is the no-effect control and ±100 the full control effect; nearly all actives have a fitted effect of over 75% in size
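Step 1: enzyme (final 20 nM) with compound, 15 min RT. Step 2: substrate peptide 500 nM and SAM 20 uM, 2 h RT. Step 3: anti-H3K9me1 antibody and AlphaScreen beads, 10 min, then plate read.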
BAZ2B block = inhibitors of human BAZ2B bromodomain. Potency, µM (series often up to 114 µM), without a hit: top-dose activity change, negative = inhibition, usual class: inhibitors. Q9UIF8. 4.4% of 360,000 active. AlphaScreen BAZ2B-H3K14Ac peptide displacement; further: on the % scale 0 is the no-effect control and ±100 the full control effect; nearly all actives have a fitted effect of over 60% in size
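AlphaScreen luminescence quantifies BAZ2B engagement of H3K14Ac peptide; the protein and biotinylated peptide are both at 50 nM final, buffer PBS pH 7.4 with 0.01% Tween-20, all steps at room temperature.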
HP1b chromo inh = inhibitors of HP1-beta chromodomain binding to methylated histone tails; P83916; AlphaScreen HP1-beta / biotin-H3K9me3 peptide binding; Potency, µM (titrated, usually from 114 µM), inactives show at the highest dose activity change, negative = inhibition, hits mostly inhibitors; 0.56% of 390,000 active; further: nearly all actives have a fitted effect of over 70% in size
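AlphaScreen: HP1-beta (50 nM) preformed 30 min with biotin-H3(1-18)K9me3 peptide (50 nM) in PBS pH 7.4, 0.01% Tween-20. Compound added for 30 min at RT, then streptavidin donor/nickel chelate acceptor beads (10 ug/mL) for 30 min.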
The depositor's hits bear a star; ? = inconclusive; nt = no result shown; ! = repeats disagree; [ ] = dose if it differs, or a comment. The call rests on the fitted dose curve; in most records, active means well fitted curve in the direction sought with a large enough effect; inconclusive means small, poorly fitted or top-dose-only effect, or another doubt; inactive means no such curve, though single readings can be large; an effect the other way counts as inactive or inconclusive. Potency means the concentration at half of the fitted maximal effect.

SMILES | JMJD2A Tudor inh | Sfp PPTase inh | G9a inh | BAZ2B block | HP1b chromo inh
Cc1c(-c2ccccc2)n[nH]c1C(=O)NN | -4% | 12% | 40µM* | -24% | 36%
CCOC(=O)c1c(CN2CCN(C)CC2)oc2ccc(OC)cc12 | ? | 10% | ? | 79µM* | 19%
CCCn1nnc(NC(=S)NC(=O)Cc2ccccc2)n1 | -1% | -14% | 32µM* | -1% | 22%
Cc1cc(C)c(COc2ccc(/C=N/n3c(C)n[nH]c3=S)cc2)c(C)c1 | 79µM* | 50µM* | ? | ? | ?
COc1ccc(Nc2nc(-c3ccc4c(c3)NC(=O)CO4)cs2)cc1 | ? | -12% | 45µM* | -26% | ?
Cc1ccc(C(=O)N(Cc2ccc(N(C)C)cc2)CC2CCCO2)cc1 (centres undefined) | ? | nt | 13µM* | 35µM* | -23%
O=C(Nc1ccccc1N1CCCC1)c1cccc(-c2cc3ccccc3oc2=O)c1 | ? | 5% | ? | ? | -21%
COC(=O)C1=CN(c2cccc(C)c2)C=C(C(=O)OC)C1c1cc(OC)c(O)c([N+](=O)[O-])c1 | 45µM* | -17% | 13µM* | 28µM* | ?
Cc1ccc(C(=O)NCCCNC(=O)COc2ccc(Cl)cc2)cn1 | -20% | 30% | -7%[59 µM] | 7% | 5%
Cc1ccc(NC(=O)Nc2c(C)n(C)n(-c3ccccc3)c2=O)cc1 | -1% | 2% | 14% | -11% | 17%
Cc1cccc(S(=O)C(c2ccccc2)c2ccccc2)c1 (centres undefined) | 4% | nt | nt | nt | 42%
COc1cc(OC)c(NC(=O)NCc2ccc3c(c2)CCN3C(=O)c2ccccc2)cc1Cl | -19% | nt | -25%[59 µM] | -15% | 22%[57 µM]
CCc1ccc(-n2nc(C)c3c(C)cc(=O)n(CC(=O)Nc4cc(C)ccc4C)c32)cc1 | -8% | nt | ? | -5% | 12%
O=C(/C=C/c1cccc(Oc2ccccc2)c1)N1CCOCC1 | -14% | 4% | -19% | -4% | 22%
CC(=O)c1cccc(OCc2cc(C(=O)N3C[C@@H](C)O[C@@H](C)C3)no2)c1 | -10% | 3% | 45µM* | -18% | 56%
O=C(c1ccc(C(F)(F)F)cc1)N1CCC(=O)N(C(COCc2ccc(C(F)(F)F)cc2)Cc2ccccc2)CC1 (centres undefined) | -5% | 5% | 45µM* | ? | 44%
CCC(CC)=NNc1ccc([N+](=O)[O-])cc1[N+](=O)[O-] | -17% | 9% | 9% | ? | 24%
Cc1c(Cl)cccc1NC(=S)NC1CC1 | 4% | -9% | ? | -22% | 40%
CCC(=O)Nc1ccccc1-c1nc2ccccc2n(C(CC)C(=O)Nc2cccc(C(C)=O)c2)c1=O (centres undefined) | -1% | nt | ? | ? | 56%
CC1=C(C)CC(C(=O)NCc2ccc3c(c2)OCO3)C(C(=O)O)C1 (centres undefined) | -14% | -1% | 0% | -30% | 5%
Cc1ccc(S(=O)(=O)N2CCc3nc(-c4ccccc4)c4c(c3C2)CO[C@@H](C)C4)cc1 | nt | -5% | nt | nt | nt
Cc1cccc(NC(=O)CCNC(=O)c2ccccc2)c1 | -5% | 14% | 11% | 10% | 20%
CCCCc1nnc(SCc2cc(=O)c3cc(C(=O)OCC)ccc3[nH]2)n1C | -9% | nt | 10%[59 µM] | 4% | 20%[57 µM]
O=C(O)CN1C(=O)/C(=C\c2cn(-c3ccccc3)nc2-c2ccccc2)SC1=S | 50µM* | ? | 11µM* | ? | -21%[57 µM]
Cc1cccc(N/N=C/c2ccc(C)s2)c1 | ? | -3% | ? | ? | -8%
SMILES | JMJD2A Tudor inh | Sfp PPTase inh | G9a inh | BAZ2B block | HP1b chromo inh
COc1ccc2oc(C(=O)CCC(=O)O)c(N)c2c1 | -5% | -7% | 50µM* | -9% | 70%
COc1ccc(N2C(=O)c3ccccc3NC2c2ccc(OC)c(COc3ccccc3F)c2)cc1 (centres undefined) | -9%[57.1 µM] | nt | nt | nt | 11%[57 µM]
Cc1cccc(N2CCN(C(=O)CN3C(=O)NC(C)(C4CC4)C3=O)CC2)c1C (centres undefined) | -16% | nt | 56µM* | 12% | 17%
NC(=O)C(OC(=O)CNC(=O)C1CCCCC1)c1ccccc1 (centres undefined) | -2%[57.1 µM] | nt | nt | nt | 28%[57 µM]
Cc1nc2sc(C)c(C)c2c(=O)o1 | -10% | 20µM* | ? | -21% | 16%
COc1ccc(OC)c(C2C(C#N)=C(N)Oc3c2c(C)nn3-c2cccc(Cl)c2)c1 (centres undefined) | 50µM* | -2% | 40µM* | 40µM* | -38%
COc1ccc(S(=O)(=O)Nc2ccc(F)cc2)cc1N(C)S(=O)(=O)c1ccc(Cl)cc1 | -22% | -12% | 6% | -27% | 43%

Bioassay records: PubChem BioAssay, National Center for Advancing Translational Sciences (NCATS)
